{"source": "PubChem BioAssay AID504834", "about": "(National Center for Advancing Translational Sciences (NCATS), 2011)", "note": "Out of some 320,000 compounds screened, about 22,000 (6.9%) were called active. Inconclusive results (about 27%) are left out. The entries come from a sample that favours actives as a whole. Values without a mark were called inactive. Calls come from the whole dose curve; as a rule, active = well fitted inhibition curve with a large enough effect; inconclusive = small, poorly fitted or top-dose-only effect, or another doubt; inactive = no such curve, though single readings can be large or run the other way. % is set by controls: 0 for no effect and ±100 for the full control effect; potency is the fitted concentration of half-maximal effect."}
{"assay": "Primary qHTS for delayed death inhibitors of the malarial parasite plastid, 96 hour incubation", "conditions": "P. falciparum luciferase reporter growth; series mostly up to 28.7 µM; activity change, negative = inhibition: at the top concentration", "summary_of_the_method": "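Two-generation exposure (96 h) targets delayed-death phenotype. Reporter parasites carrying integrated firefly luciferase, in red cells at 2% hematocrit and 0.05% parasitemia final, kept at 37 C, 5% CO2; luminescence loss indicates inhibition.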"}
{"smiles": "O=C(NCCCn1ccnc1)Nc1ccc(Cl)cc1Cl", "activity change, negative = inhibition": "-24.9%"}
{"smiles": "CCN(CC(=O)NCc1ccco1)S(=O)(=O)c1ccc(F)cc1", "activity change, negative = inhibition": "2.62%"}
{"smiles": "COc1cc(-c2c(-c3ccc4c(c3)OCO4)noc2C)ccc1F", "activity change, negative = inhibition": "-10.2%"}
{"smiles": "O=C(NC1CC1)c1ccc2c(c1)NC(=O)c1ccccc1S2", "Potency": "8.28 µM (active)"}
{"smiles": "O=C(CSc1nc2[nH]ncc2c(=O)[nH]1)Nc1ccc(F)cc1", "activity change, negative = inhibition": "-3.5%"}
{"smiles": "CC(=O)c1ccc(NC(=O)CCNS(=O)(=O)c2cc(Br)cnc2N)cc1", "activity change, negative = inhibition": "20.4%"}
{"smiles": "CCOCCc1nn2c(=O)cc(CSCC(=O)Nc3cccc(C)c3C)nc2s1", "activity change, negative = inhibition": "43.5%"}
{"smiles": "Cc1csc(=O)n1CCC(=O)OCC(=O)NNC(=O)c1ccc(Br)cc1", "activity change, negative = inhibition": "-26.8%"}
{"smiles": "c1ccc2cc(CCCc3cc4ccccc4cn3)ncc2c1", "activity change, negative = inhibition": "33.1%"}
{"smiles": "COc1c(O)ccc2c1CN1CCc3cc4c(cc3C1C2)OCO4", "note": "(stereo unspecified)", "Potency": "3.29 µM (active)"}
{"smiles": "O=C(NCCCc1ccccc1)C1CCC(=O)N(CCc2ccc(Cl)cc2)C1", "note": "(stereo unspecified)", "activity change, negative = inhibition": "-0.691%"}
{"smiles": "COc1cc2c(cc1OC)C(C(=O)NCc1ccco1)C1c3ccccc3CCN1C2=O", "note": "(stereo unspecified)", "Potency": "3.29 µM (active)"}
{"smiles": "COC(=O)C1CCN(C(=O)c2ccc3oc(Cc4ccc(Cl)cc4)nc3c2)CC1", "activity change, negative = inhibition": "1.63%"}
{"smiles": "Cc1ccccc1N1CCN(Cc2nc(Cc3ccccc3F)no2)CC1", "activity change, negative = inhibition": "34.5%"}
{"smiles": "CN(C)S(=O)(=O)c1cccc(NC(=O)Cc2ccsc2)c1", "activity change, negative = inhibition": "44.5%"}
{"smiles": "CCCCOc1ccc(CON(C(C)=O)C(C)=O)cc1Cl", "activity change, negative = inhibition": "5.53%"}
{"smiles": "CC1(c2ccc3ccccc3c2)NC(=O)NC1=O", "note": "(stereo unspecified)", "activity change, negative = inhibition": "15.2%"}
{"smiles": "CC(C)CN(CC(C)C)C(=O)CN1c2cccc3cccc(c23)S1(=O)=O", "activity change, negative = inhibition": "-0.0528%"}
{"smiles": "COc1ccc(Cl)cc1NC(=O)COc1ccc2c(c1)OCO2", "activity change, negative = inhibition": "-14.3%"}
{"smiles": "CCOc1ccc(OCC(=O)Nc2c3c(nn2C(C)(C)C)CS(=O)(=O)C3)cc1", "activity change, negative = inhibition": "8.15%"}
{"smiles": "COc1ccc(C(=O)OC(C)C(=O)NC2CCCC2)cc1S(=O)(=O)N1CCOCC1", "note": "(stereo unspecified)", "activity change, negative = inhibition": "-6.55%"}
{"smiles": "O=C(CN1C(=O)c2cccnc2Oc2ccc(Cl)cc21)Nc1ccc(F)cc1", "activity change, negative = inhibition": "68.1%"}
{"smiles": "CCN(C(=O)c1ccc(Br)cc1)c1ccccc1", "activity change, negative = inhibition": "6.13%"}
{"smiles": "CC(=O)N1CCC(C(=O)OCc2ccc(Cl)cc2)(c2ccccc2)CC1", "activity change, negative = inhibition": "-22%"}
{"smiles": "Cc1ccc(NC(=O)N2CCC(c3nc4c(nnn4Cc4c(F)cccc4Cl)c(=O)[nH]3)CC2)cc1", "Potency": "9.28 µM (active)"}
{"smiles": "O=[N+]([O-])c1cc(C(F)(F)F)ccc1NCCc1ccncc1", "activity change, negative = inhibition": "15.8%"}
{"smiles": "CCOC(=O)Cc1csc(NC(=O)COc2ccc3c(C)cc(=O)oc3c2)n1", "activity change, negative = inhibition": "37.9%"}
{"smiles": "COc1ccc(-n2c(-c3ccccc3)nc3ccccc3c2=O)cc1", "activity change, negative = inhibition": "5.13%"}
{"smiles": "Cc1c(C(=O)Nc2ccccn2)oc2ccc(Br)cc12", "activity change, negative = inhibition": "11.2%"}
{"smiles": "O=C(Nc1ccc(F)cc1)N1CCCC(c2nc3c(nnn3Cc3ccccc3Cl)c(=O)[nH]2)C1", "note": "(stereo unspecified)", "activity change, negative = inhibition": "16.6%"}
{"smiles": "COc1cccc(CNC(=O)C2CCCN(c3ncnc4c3nc3n4CCCCC3)C2)c1", "note": "(stereo unspecified)", "activity change, negative = inhibition": "23.4%"}
{"smiles": "Cc1cc(=O)[nH]c(N/N=C/c2c(C)nn(-c3ccccc3Cl)c2Cl)n1", "Potency": "2.94 µM (active)"}
{"smiles": "Cc1c(CCC(=O)O)c(=O)oc2c(C)c(OCc3ccccc3Cl)ccc12", "activity change, negative = inhibition": "56.3%"}
{"smiles": "CNC(=O)c1ccc(NC(=O)c2cccc(C(F)(F)F)c2)cc1", "activity change, negative = inhibition": "6.47%"}
{"smiles": "CCOC(=O)c1[nH]c2c(c1-c1ccccc1)C(=O)CC(c1ccc(Cl)cc1)C2", "note": "(stereo unspecified)", "Potency": "9.28 µM (active)"}
{"smiles": "COc1ccc(/C=C/C(=O)c2cc(Br)ccc(=O)c2O)cc1", "Potency": "10.4 µM (active)"}
{"smiles": "O=C(C1CC(=O)N(C2CCCCC2)C1)N1CCN(c2ccccc2)CC1", "note": "(stereo unspecified)", "activity change, negative = inhibition": "-5.68%"}
{"smiles": "O=C(COC(=O)Cc1ccccc1F)NCCc1ccccc1", "activity change, negative = inhibition": "12.9%"}
{"smiles": "COc1ccc(-c2csc(N3CCN(Cc4ccc5c(c4)OCO5)CC3)n2)cc1", "activity change, negative = inhibition": "-2.39%"}
{"smiles": "CCC(=O)Oc1cccc(C(=O)Nc2ccc(-c3nnc(-c4ccco4)o3)cc2)c1", "Potency": "10.4 µM (active)"}
{"smiles": "COc1ccc(C(=O)Oc2cc(/C=N/NS(=O)(=O)c3ccc(C)cc3)ccc2OC)cc1", "activity change, negative = inhibition": "55.1%"}
{"smiles": "COc1ccc(/C=C2\\SC(=O)N(CCC(=O)NC3CCS(=O)(=O)C3)C2=O)cc1", "note": "(stereo unspecified)", "activity change, negative = inhibition": "7.41%"}
{"smiles": "CCOc1ccccc1N1CCN(C(=S)Nc2ccc(S(N)(=O)=O)cc2)CC1", "activity change, negative = inhibition": "-29.4%"}
{"smiles": "CN(CCc1ccccn1)C1CCCN(S(=O)(=O)c2ccccc2Cl)C1", "note": "(stereo unspecified)", "activity change, negative = inhibition": "-0.441%"}
{"smiles": "CC(C)(C)c1ccc(CN2C(=O)c3ccccc3S2(=O)=O)cc1", "activity change, negative = inhibition": "101%"}
{"smiles": "Cc1ccnc(NC(=O)CNC(=O)c2ccccc2)c1", "activity change, negative = inhibition": "112%"}
{"smiles": "COc1ccc(N2CCN(C(=O)CNS(=O)(=O)c3ccc(C)c(C)c3)CC2)cc1", "activity change, negative = inhibition": "-44% [at 5.75 µM]"}
{"smiles": "CC(C)(O)c1ccccc1CC[C@H](SCC1(CC(=O)O)CC1)c1cccc(/C=C/c2ccc3ccc(Cl)cc3n2)c1", "activity change, negative = inhibition": "-16.4%"}
{"smiles": "CCOc1cc(/C=C(/C#N)c2ccc(Cl)cc2)cc(Cl)c1OCC(=O)O", "Potency": "13.1 µM (active)"}
{"smiles": "COc1ccc(S(=O)(=O)NC(C)c2ccccc2)cc1C(=O)N1CCCCC1", "note": "(stereo unspecified)", "activity change, negative = inhibition": "25.7%"}
{"smiles": "Cc1ccc(S(=O)(=O)N(C)CC(=O)NCC(c2ccc(F)cc2)N2CCOCC2)cc1", "note": "(stereo unspecified)", "Potency": "10.4 µM (active)"}
